Where “and” joins values, the source holds several entries; their conditions need not be identical. Equal entries are not always repeated. Out of some 5,500 compounds screened, about 2,000 (36%) were called active. Roughly 18% stayed inconclusive and do not appear here. No stated cut-off is given here; in the data, active means normalized growth mostly below about 0.91 (no sharp cut-off); inconclusive means no clear call, values can overlap the other calls; inactive means mostly above about 0.92. This is one part of the list.
Test: chemical genetic growth profiling, strain panel (AID 1159580);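 further: tested at 20 µM; growth read once vehicle control cultures reached saturation at 30 °C; 1 = growth at the plate median or of vehicle wells; lower values mean less growth of the strain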
Settings: S. cerevisiae deletion strains, growth OD

Measured: normalized growth

CC1=C(/C=C/C(C)=C/C=C/C(C)=C/CO)C(C)(C)CCC1
inactive: locus YAL013W, strain DEP1, hits give low values 1 | locus YAL021C, strain ccr4, hits give low values 1.05 | locus YAL026C, strain drs2, hits give low values 1.03 | locus YAL030W, strain snc1, hits give low values 0.995 | locus YBL061C, strain skt5, hits give low values 1.02 | locus YBR009C, strain hhf1, hits give low values 0.961 | locus YBR021W, strain FUR4, hits give low values 1.01 | locus YBR023C, strain chs3, hits give low values 1.01 | locus YBR171W, strain sec66, hits give low values 1.01 | locus YBR229C, strain ROT2, hits give low values 0.969 | locus YBR231C, strain swc5, hits give low values 0.983 | locus YBR279W, strain paf1, hits give low values 1 | locus YCL011C, strain gbp2, hits give low values 1.04 | locus YCL016C, strain dcc1, hits give low values 1.04 | locus YCL029C, strain bik1, hits give low values 1 | locus YCL061C, strain MRC1, hits give low values 1.01 | locus YCL069W, strain vba3, hits give low values 1.01 | locus YCR088W, strain abp1, hits give low values 1.03 | locus YDL005C, strain med2, hits give low values 1.02 | locus YDL035C, strain GPR1, hits give low values 0.982 | locus YDL040C, strain nat1, hits give low values 0.998 | locus YDL074C, strain BRE1, hits give low values 0.938 | locus YDL101C, strain DUN1, hits give low values 0.977 | locus YDL134C, strain PPH21, hits give low values 1.02 | locus YDL185W, strain tfp1, hits give low values 0.997 | locus YDL192W, strain arf1, hits give low values 1 | locus YDR001C, strain nth1, hits give low values 1.01 | locus YDR069C, strain doa4, hits give low values 1.04 | locus YDR101C, strain arx1, hits give low values 0.993 | locus YDR137W, strain rgp1, hits give low values 1.03 | locus YDR150W, strain NUM1, hits give low values 1 | locus YDR159W, strain sac3, hits give low values 0.968 | locus YDR162C, strain NBP2, hits give low values 0.993 | locus YDR195W, strain ref2 0.988 | locus YDR297W, strain sur2, hits give low values 1 | locus YDR318W, strain mcm21, hits give low values 1 | locus YDR334W, strain swr1, hits give low values 1.02 | locus YDR335W, strain msn5, hits give low values 1.02 | locus YDR388W, hits give low values 1 | locus YDR392W, strain spt3, hits give low values 0.965 | locus YDR502C, strain sam2, hits give low values 1 | locus YEL003W, strain gim4, hits give low values 1 | locus YEL037C, strain rad23, hits give low values 1 | locus YEL061C, strain CIN8 (second series), hits give low values 1.01 | locus YEL061C, strain CIN8, hits give low values 0.992 | locus YER015W, strain faa2, hits give low values 1.01 | locus YER016W, strain bim1, hits give low values 1.06 | locus YER110C, hits give low values 0.999 | locus YER111C, strain swi4, hits give low values 1 | locus YER155C, strain BEM2 (second series), hits give low values 1.07 | locus YER155C, strain BEM2, hits give low values 1.01 | locus YER167W, strain BCK2, hits give low values 1 | locus YFR010W, strain ubp6, hits give low values 0.988 | locus YGL078C, strain dbp3, hits give low values 1.01 | locus YGL086W, strain mad1, hits give low values 0.983 | locus YGL167C, strain pmr1, hits give low values 1.01 | locus YGL173C, strain kem1, hits give low values 0.971 | locus YGL227W, strain vid30, hits give low values 1 | locus YGL240W, strain doc1, hits give low values 1.01 | locus YGL248W, strain PDE1, hits give low values 0.965 | locus YGL253W, strain hxk2, hits give low values 0.993 | locus YGR078C, strain PAC10, hits give low values 0.967 | locus YGR135W, strain pre9, hits give low values 1 | locus YGR252W, strain gcn5, hits give low values 0.985 | locus YHR013C, strain ard1, hits give low values 1.04 | locus YHR027C, strain rpn1, hits give low values 1.01 | locus YHR030C, strain SLT2, hits give low values 1.01 and 0.999 | locus YHR079C, strain IRE1 (second series), hits give low values 1.01 | locus YHR079C, strain IRE1, hits give low values 1.04 | locus YHR094C, strain hxt1, hits give low values 1.01 | locus YHR129C, strain ARP1, hits give low values 1.01 | locus YHR142W, strain chs7, hits give low values 1 | locus YHR200W, strain rpn10, hits give low values 1 | locus YIL066C, strain RNR3, hits give low values 0.964 | locus YIL073C, strain SPO22, hits give low values 1.01 | locus YIL125W, strain kgd1, hits give low values 0.995 | locus YIR030C, strain dcg1, hits give low values 0.998 | locus YJL092W, strain hpr5, hits give low values 1 | locus YJL095W, strain BCK1 (second series), hits give low values 1 | locus YJL095W, strain BCK1, hits give low values 0.924 and 1.01 | locus YJL115W, strain asf1, hits give low values 1.01 | locus YJL129C, strain trk1, hits give low values 0.985 | locus YJL134W, strain LCB3, hits give low values 1.01 | locus YJL154C, strain vps35, hits give low values 1.02 | locus YJL164C, strain tpk1, hits give low values 0.993 | locus YJL166W, strain qcr8, hits give low values 0.967 | locus YJL168C, strain set2, hits give low values 0.997 | locus YJL187C, strain SWE1 (second series), hits give low values 0.96
